Laboratory results from PubChem BioAssay AID1259421 (Broad Institute, 2018).
Values joined by “and” are separate entries in the source; they are usually repeats but may differ in a detail not shown here. Equal entries are not always repeated. Among all 6,400 compounds or so, about 610 (9.5%) were called active. No stated cut-off is given here; in the data, active means activity change below about -70%; inconclusive means no clear call, values can overlap the other calls; inactive means above that. The sample as a whole holds a higher share of actives than the screen did. Where a structure was tested more than once in an assay, its records may differ in their call.

experiment: T. gondii ME49Luc in HeLa cells, luciferase assay, 72 h, no IFN-y (AID 1259421); conditions: stronger effect = lower value, concentration not given here

Row | SMILES | activity change, negative = inhibition
1 | NC(=NCCCCCCN=C(N)/N=C(\N)Nc1ccc(Cl)cc1)/N=C(\N)Nc1ccc(Cl)cc1 | -58% (inactive)
2 | Cc1[nH]c(=O)c(C#N)cc1-c1ccc2nccn2c1 | 24.3% (inactive) and 0.856% (inactive)
3 | CC(C)[C@@H](CS(=O)(=O)C(C)C)N1C(=O)[C@@](C)(CC(=O)O)C[C@H](c2cccc(Cl)c2)[C@H]1c1ccc(Cl)cc1 | 5.9% (inactive)
4 | CCOC(=O)[C@H](CCc1ccccc1)N[C@@H](C)C(=O)N(CC(=O)O)C1Cc2ccccc2C1 | 7.2% (inactive)
5 | OC(c1ccccc1)C1CCN(CCc2ccccc2)CC1 (stereo not drawn) | 5.4% (inactive) and 0.692% (inactive)
6 | C[C@]12CCC3c4ccc(OS(=O)(=O)O)cc4CCC3C1CC[C@H]2O (stereo partly drawn) | -7.66% (inactive)
7 | COC(=O)[C@]12CCC(C)(C)C[C@@H]1[C@@H]1C(=O)C=C3[C@]4(C)C=C(C#N)C(=O)C(C)(C)[C@@H]4CC[C@@]3(C)[C@]1(C)CC2 | -87.4% (active)
8 | CCc1ccc(OCc2ccccc2C(=O)Nc2ccc3nc(C)cc(N)c3c2)cc1 | -82.4% (active)
9 | O=C(Nc1cc(C(F)(F)F)cc(C(F)(F)F)c1)c1cc(Cl)ccc1O | -83.9% (active)
10 | OC[C@H]1O[C@@H](n2cnc3c(NCc4ccco4)ncnc32)[C@H](O)[C@@H]1O | -71.9% (active)
11 | Cc1cc(O)cc2c1O[C@](C)(CCC[C@H](C)CCC[C@H](C)CCCC(C)C)CC2 | -4.66% (inactive)
12 | Oc1ccc([C@H]2Oc3cc(O)cc(O)c3C[C@H]2O)cc1 | 0.946% (inactive)
13 | Cn1ccc2cc3c(cc21)CCN3C(=O)Nc1cccnc1 | 104% (inactive) and 4.22% (inactive)
14 | S=P(N1CC1)(N1CC1)N1CC1 | 7.66% (inactive)
15 | CN(C)c1ccc(C(=O)NCCCCCCC(=O)NO)cc1 | -59.9% (inactive) and -86.2% (active) and -94.9% (active)
16 | CCCCNC(=O)c1ccc(Cl)cc1O | -69.9% (inactive)
17 | C[C@]12CCC(=O)C=C1C=CC1C2CC[C@@]2(C)C1CC[C@@]21CCC(=O)O1 (stereo partly drawn) | 4.56% (inactive) and -4.95% (inactive)
18 | NC(=O)c1ccc[n+]([C@@H]2O[C@H](COP(=O)(O)OP(=O)(O)OC[C@H]3O[C@@H](n4cnc5c(N)ncnc54)[C@H](O)[C@@H]3O)[C@@H](O)[C@H]2O)c1 | -1.89% (inactive)
19 | COc1cccc(Nc2ncnn3ccc(CN4CC[C@@H](N)[C@H](O)C4)c23)c1 | -86.2% (active)
20 | c1ncc(CC2CCNCC2)[nH]1 | 9.05% (inactive) and 12.6% (inactive)
21 | CS(=O)(=O)Oc1ccc2c(NC(N)=O)c(C(=O)c3ccc(Cl)cc3Cl)oc2c1 | 6% (inactive) and -81.6% (active)
22 | COc1ccc2c(O[C@H]3CC4C(=O)N(C)CCCC/C=C\[C@@H]5C[C@@]5(C(=O)NS(=O)(=O)C5CC5)NC(=O)[C@@H]4C3)cc(-c3nc(C(C)C)cs3)nc2c1C (stereo partly drawn) | -71.4% (active)
23 | CC(=O)O[C@H]1C[C@@H](O)C(C)(C)C2C[C@@H](OC(C)=O)[C@]3(C)C(CC[C@@]4(C)[C@H](c5ccoc5)OC(=O)C5OC543)[C@]21C (stereo partly drawn) | -2.36% (inactive)
24 | CC(C)C(=O)OC[C@H]1O[C@@H](n2ccc(N)nc2=O)[C@](C)(F)[C@@H]1OC(=O)C(C)C | 23.1% (inactive)
25 | COc1ccc2c(c1)c1c3n2CCN(C)C3=NCC1 | 14.7% (inactive)

Row | SMILES | activity change, negative = inhibition
26 | NC1(C(=O)N[C@@H](CCO)c2ccc(Cl)cc2)CCN(c2ncnc3[nH]ccc23)CC1 | 9.43% (inactive)
27 | Cc1c(Cn2ccnc2)c2ccccc2n1CCC(=O)O | 13% (inactive)
28 | CC#CC1(O)CCC2C3CCC4=CC(=O)CCC4=C3C(c3ccc(N(C)C)cc3)CC21C (stereo not drawn) | 32.4% (inactive)
29 | COC(=O)c1cc(S(C)(=O)=O)ccc1OC | 9.8% (inactive)
30 | Nc1[nH]nc2nnc(-c3c(-c4ccccc4)nn4ccccc34)cc12 | -19.2% (inactive)
31 | Cc1ccc(C(=O)Nc2ccc(CN3CCN(C)CC3)c(C(F)(F)F)c2)cc1C#Cc1cnc2[nH]ncc2c1 | -89.3% (active)
32 | CC(Cc1ccccc1)(NC(=O)CN)c1ccccc1 (stereo not drawn) | -47.2% (inactive) and 8.98% (inactive)
33 | C/C=C/C/C=C/CCC(=O)[C@H]1O[C@H]1C(N)=O | 20.9% (inactive)
34 | O=C(/C=C/c1ccc(O)c(O)c1)O[C@@H]1C[C@](OC(=O)/C=C/c2ccc(O)c(O)c2)(C(=O)O)C[C@@H](O)[C@H]1O | 2.12% (inactive)
35 | CC(C)C1CCC(C(=O)N[C@@H](Cc2ccccc2)C(=O)O)CC1 (stereo partly drawn) | -3.8% (inactive)
36 | CC[C@@]1(O)C(=O)OCc2c1cc1n(c2=O)Cc2cc3c(CN(C)C)c(O)ccc3nc2-1 | -89.6% (active)
37 | CC1=C(/C=C/C(=C/C=C/C(C)=C/C(=O)O)c2ccc(C)cc2)C(C)(C)CCC1 | 20.2% (inactive)
38 | COC(=O)c1csc(C(=O)c2c[nH]c3ccccc23)n1 | 5.76% (inactive)
39 | c1ncc(CCCC2CCNCC2)[nH]1 | 2.3% (inactive)
40 | NS(=O)(=O)OC[C@@H]1C[C@@H](n2ccc3c(N[C@H]4CCc5ccccc54)ncnc32)C[C@@H]1O | -17.2% (inactive)
41 | Cc1sc[n+](CC(=O)c2ccccc2)c1C | 60.9% (inactive)
42 | CC1(C)CCC(C)(C)c2cc(Cn3cccn3)c(/C=C/c3ccc(C(=O)O)cc3)cc21 | 15.2% (inactive)
43 | CCOC(=O)[C@@]1(CCCCCCOc2ccc(Cl)cc2)CO1 | 17.5% (inactive)
44 | CN1CCN(c2ccc3nc(-c4ccc5nc(-c6ccc(O)cc6)[nH]c5c4)[nH]c3c2)CC1 | -23.1% (inactive)
45 | Nc1nc(=S)c2ncn([C@@H]3O[C@H](CO)[C@@H](O)[C@H]3O)c2[nH]1 | -79.5% (active)
46 | N=C(N)S/C=C\C(=O)O | 28% (inactive)
47 | C[C@]12CCC3c4ccc(OC(=O)c5ccccc5)cc4CCC3C1CCC2=O (stereo partly drawn) | -55.9% (inactive)
48 | O=C(CCCCCCNC(=O)c1cnc(N(c2ccccc2)c2ccccc2)nc1)NO | -10.9% (inactive)
49 | O=C(O)[C@H](O)[C@H](O)[C@@H](O)[C@H](O)[C@H](O)CO | 15.3% (inactive) and -2.15% (inactive)
50 | COc1cc(O)ccc1C(C)=O | -6.96% (inactive)

Row | SMILES | activity change, negative = inhibition
51 | CC(=O)OCC(=O)[C@@]12OC(C)(C)O[C@@H]1CC1C3C[C@H](F)C4=CC(=O)C=C[C@]4(C)[C@@]3(F)[C@@H](O)C[C@@]12C (stereo partly drawn) | 8.91% (inactive) and 0.0222% (inactive)
52 | CCC(=O)OCC(=O)[C@@]1(OC(=O)CC)[C@@H](C)C[C@H]2[C@@H]3CCC4=CC(=O)C=C[C@]4(C)[C@@]3(F)[C@@H](O)C[C@@]21C | -3.54% (inactive)
53 | C=C1C(=O)O[C@@H]2[C@H]3O[C@]3(C)CC/C=C(\C)CC[C@@H]12 | 6.15% (inactive)
54 | O=C(N[C@H]1CCN(C(=O)c2cc(C(F)(F)F)cc(C(F)(F)F)c2)[C@H](Cc2ccc(Cl)cc2)C1)c1ccnc2ccccc12 | 25.3% (inactive)
55 | CCOc1ccc(Nc2nc(-c3c(C)nc4ccccn34)cs2)cc1 | -74% (active)
56 | O=[N+]([O-])c1cncn1CCN1CCOCC1 | 23.6% (inactive)
57 | CC(=O)OCC(=O)[C@H]1CCC2C3CC=C4C[C@@H](O)CC[C@]4(C)C3CC[C@@]21C (stereo partly drawn) | 7.77% (inactive)
58 | CCOC(=O)C1CN(Cc2ccccc2)C(=O)C1=O (stereo not drawn) | 16.6% (inactive) and 1.66% (inactive)
59 | CO[C@@]12[C@H](COC(N)=O)C3=C(C(=O)C(C)=C(N)C3=O)N1C[C@@H]1N[C@@H]12 | -10.9% (inactive)
60 | COC(=O)N[C@H](C(=O)N1CC2(CC2)C[C@H]1c1ncc(-c2ccc3c(c2)C(F)(F)c2cc(-c4ccc5nc([C@@H]6[C@H]7CC[C@H](C7)N6C(=O)[C@@H](NC(=O)OC)C(C)C)[nH]c5c4)ccc2-3)[nH]1)C(C)C | -11.8% (inactive)
61 | O=C(O)CO.[NH2-].[NH2-].[Pt+2] | -0.913% (inactive)
62 | C[N+](C)(C)C[C@H](O)CC(=O)O | 9.13% (inactive)
63 | O=c1[nH]c(=O)n([C@H]2CC(O)[C@@H](CO)O2)cc1/C=C/Br (stereo partly drawn) | 8.12% (inactive)
64 | COc1cc(O)c2c(=O)c(OC)c(-c3ccc(OC)c(OC)c3)oc2c1 | 3.09% (inactive)
65 | C#C[C@]1(O)CCC2C3CCC4=CC(=O)CCC4C3C(=C)CC21CC (stereo partly drawn) | 16.2% (inactive)
66 | COc1cc(S(C)=O)ccc1-c1nc2ncccc2[nH]1 (stereo not drawn) | -7.2% (inactive) and 19.1% (inactive)
67 | OCCN1C[C@@H](O)[C@@H](O)C(O)C1CO (stereo partly drawn) | 10.9% (inactive)
68 | OC1C(O)C(O)C(O)C(O)C1O (stereo not drawn) | 18.3% (inactive)
69 | CC1(C)CC1C(=O)N/C(=C\CCCCSCC(N)C(=O)O)C(=O)O (stereo not drawn) | 8.4% (inactive)
70 | C=C1C(=O)CC2CC3OC3(C)CCC3OC3(C)C[C@H](OC(C)=O)C1C2(C)C (stereo partly drawn) | -76.2% (active)
71 | c1ccc(-c2nc3ccccc3[nH]2)cc1 | 279% (inactive)
72 | CCn1cnc(C(=O)NC)c1C(=O)NC | 4% (inactive)
73 | CO[C@@H]1[C@@H](O[C@@H]2O[C@H](C)[C@@H](O[C@H]3C[C@@](C)(O)[C@H](O)[C@H](C)O3)[C@H](N(C)C)[C@H]2O)[C@@H](CC=O)C[C@@H](C)[C@@H](O[C@H]2CC[C@H](N(C)C)[C@@H](C)O2)/C=C/C=C/C[C@H](C)OC(=O)C[C@H]1O | 4.59% (inactive)
